Experimental data as given in PubChem BioAssay (Tox21).
Results filed as inconclusive are left out. A call without a number means that no potency is given here. Unmarked numbers belong to inactive results. Active and inactive are the calls of the source. The call rests on the fitted dose curve; in most records, active means well fitted curve in the direction sought with a large enough effect in the repeat runs; inconclusive means weak or mixed curves; inactive means no such curve, though single readings can be large; an effect the other way counts as inactive or inconclusive. Where a SMILES comes first, the peptide text is derived from it. [ ]: non-standard residue; d: D form. pGlu = O=C1CC[C@@H](C(=O)O)N1

Columns and labels:
[1] = target: Cytochrome P450 2C19 (Homo sapiens) (UniProt P33261); experiment: Cytochrome P450 Family 2 Subfamily C Member 19 (CYP2C19) small molecule antagonists: luciferase reporter qHTS assay (AID 1671197); further: nearly all actives have a fitted effect of over 65% in size; on activity change, negative = inhibition: series mostly up to about 120 µM
Outline: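 Light output is proportional to CYP2C19 activity: proluciferin substrate is converted to luciferin, then detected by a luciferin detection reagent that also stops the 1 h, 37C NADPH-driven reaction. Ketoconazole serves as positive control.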

[2] = target: Cytochrome P450 1A2 (Homo sapiens) (UniProt P05177); experiment: Cytochrome P450 Family 1 Subfamily A Member 2 (CYP1A2) small molecule antagonists: luciferase reporter qHTS assay (AID 1671199); further: nearly all actives have a fitted effect of over 50% in size; on activity change, negative = inhibition: series mostly up to about 120 µM
Outline: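 Read-out is luminescence from luciferin detection reagent (20 min) proportional to CYP1A2 activity; compounds in DMSO preincubated 10 min with enzyme and proluciferin substrate, then NADPH regeneration solution, 1 h, room temperature.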

[3] = target: Voltage-gated inwardly rectifying potassium channel KCNH2 (Homo sapiens) (UniProt Q12809); experiment: Human Ether-a-go-go-Related Gene (hERG) channel small molecule antagonists: fluorescence cell-based qHTS assay (AID 1671200); further: nearly all actives have a fitted effect of over 50% in size;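 on activity change, negative = inhibition: hERG-expressing U2OS cells given a thallium stimulus after FluxOR II dye loading; series mostly up to about 77 µM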
Outline: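 Fluorescence at 540 nm emission (480 nm excitation) was recorded kinetically for 2 min at 1-second intervals once the thallium-containing stimulus reached cells previously loaded with FluxOR II dye.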

[4] = target: Cytochrome P450 3A4 (Homo sapiens) (UniProt P08684); experiment: Cytochrome P450 Family 3 Subfamily A Member 4 (CYP3A4) small molecule antagonists: luciferase reporter qHTS assay (AID 1671201); further: nearly all actives have a fitted effect of over 50% in size; on activity change, negative = inhibition: series mostly up to about 120 µM
Outline: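 qHTS, 1536-well. CYP3A4 + proluciferin substrate, cpd 10 min RT → NADPH regen 1 h RT → detection reagent 20 min → luminescence (RLU). Ketoconazole positive control.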

[5] = target: Cytochrome P450 2C9 (Homo sapiens) (UniProt P11712); experiment: Cytochrome P450 Family 2 Subfamily C Member 9 (CYP2C9) small molecule antagonists: luciferase reporter qHTS assay (AID 1671198); further: nearly all actives have a fitted effect of over 50% in size
Outline: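 CYP2C9 activity was measured with a P450-Glo proluciferin substrate. Enzyme–substrate mix was held with compound for 10 min at room temperature, then NADPH regeneration solution was added for 1 h at 37C. Luciferin product was read as luminescence.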
Potency means the concentration at half of the fitted maximal effect.

Chain of Cytochrome P450 1A2 (Homo sapiens) (P05177 whole entry, looked up): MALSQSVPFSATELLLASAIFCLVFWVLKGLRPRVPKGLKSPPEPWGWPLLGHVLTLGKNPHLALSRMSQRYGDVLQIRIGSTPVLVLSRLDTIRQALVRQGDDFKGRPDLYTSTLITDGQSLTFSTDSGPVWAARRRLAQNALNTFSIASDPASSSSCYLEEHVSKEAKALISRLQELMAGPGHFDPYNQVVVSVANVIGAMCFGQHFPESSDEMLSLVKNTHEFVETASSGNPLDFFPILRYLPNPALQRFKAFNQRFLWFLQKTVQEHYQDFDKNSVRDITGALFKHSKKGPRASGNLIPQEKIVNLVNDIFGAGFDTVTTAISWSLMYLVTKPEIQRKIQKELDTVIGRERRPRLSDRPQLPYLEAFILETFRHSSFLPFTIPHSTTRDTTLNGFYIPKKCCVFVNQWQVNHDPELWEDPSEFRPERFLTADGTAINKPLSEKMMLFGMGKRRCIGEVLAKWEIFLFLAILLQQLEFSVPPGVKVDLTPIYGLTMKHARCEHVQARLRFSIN
Chain of Cytochrome P450 3A4 (Homo sapiens) (P08684 whole entry, looked up): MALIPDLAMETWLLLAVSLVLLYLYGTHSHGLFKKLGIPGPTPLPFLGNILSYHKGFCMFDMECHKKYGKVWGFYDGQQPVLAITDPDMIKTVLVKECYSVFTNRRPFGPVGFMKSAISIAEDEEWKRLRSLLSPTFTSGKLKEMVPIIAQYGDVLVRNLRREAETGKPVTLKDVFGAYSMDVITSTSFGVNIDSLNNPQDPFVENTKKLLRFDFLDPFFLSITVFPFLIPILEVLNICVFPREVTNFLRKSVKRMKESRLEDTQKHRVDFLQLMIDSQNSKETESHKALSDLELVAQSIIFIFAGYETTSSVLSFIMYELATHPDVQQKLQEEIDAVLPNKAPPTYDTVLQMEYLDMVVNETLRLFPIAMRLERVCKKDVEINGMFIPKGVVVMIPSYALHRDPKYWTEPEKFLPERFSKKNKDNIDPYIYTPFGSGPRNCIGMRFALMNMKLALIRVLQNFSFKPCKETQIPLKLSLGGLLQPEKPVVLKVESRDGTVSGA
Chain of Cytochrome P450 2C9 (Homo sapiens) (P11712 whole entry, looked up): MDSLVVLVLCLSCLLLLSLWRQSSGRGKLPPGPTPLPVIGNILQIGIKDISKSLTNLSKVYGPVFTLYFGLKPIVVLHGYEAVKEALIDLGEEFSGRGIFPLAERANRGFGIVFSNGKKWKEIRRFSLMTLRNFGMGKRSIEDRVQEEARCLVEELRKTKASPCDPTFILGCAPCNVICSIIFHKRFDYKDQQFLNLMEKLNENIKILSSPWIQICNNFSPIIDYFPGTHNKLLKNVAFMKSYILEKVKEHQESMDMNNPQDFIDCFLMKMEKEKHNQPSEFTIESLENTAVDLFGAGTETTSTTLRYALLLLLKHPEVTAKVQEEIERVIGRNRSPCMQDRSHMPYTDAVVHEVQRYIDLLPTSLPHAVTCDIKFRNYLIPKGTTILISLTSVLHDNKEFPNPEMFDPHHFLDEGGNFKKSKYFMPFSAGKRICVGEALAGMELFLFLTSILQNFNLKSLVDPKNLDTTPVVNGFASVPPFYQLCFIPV
Chain of Voltage-gated inwardly rectifying potassium channel KCNH2 (Homo sapiens) (Q12809 whole entry, looked up): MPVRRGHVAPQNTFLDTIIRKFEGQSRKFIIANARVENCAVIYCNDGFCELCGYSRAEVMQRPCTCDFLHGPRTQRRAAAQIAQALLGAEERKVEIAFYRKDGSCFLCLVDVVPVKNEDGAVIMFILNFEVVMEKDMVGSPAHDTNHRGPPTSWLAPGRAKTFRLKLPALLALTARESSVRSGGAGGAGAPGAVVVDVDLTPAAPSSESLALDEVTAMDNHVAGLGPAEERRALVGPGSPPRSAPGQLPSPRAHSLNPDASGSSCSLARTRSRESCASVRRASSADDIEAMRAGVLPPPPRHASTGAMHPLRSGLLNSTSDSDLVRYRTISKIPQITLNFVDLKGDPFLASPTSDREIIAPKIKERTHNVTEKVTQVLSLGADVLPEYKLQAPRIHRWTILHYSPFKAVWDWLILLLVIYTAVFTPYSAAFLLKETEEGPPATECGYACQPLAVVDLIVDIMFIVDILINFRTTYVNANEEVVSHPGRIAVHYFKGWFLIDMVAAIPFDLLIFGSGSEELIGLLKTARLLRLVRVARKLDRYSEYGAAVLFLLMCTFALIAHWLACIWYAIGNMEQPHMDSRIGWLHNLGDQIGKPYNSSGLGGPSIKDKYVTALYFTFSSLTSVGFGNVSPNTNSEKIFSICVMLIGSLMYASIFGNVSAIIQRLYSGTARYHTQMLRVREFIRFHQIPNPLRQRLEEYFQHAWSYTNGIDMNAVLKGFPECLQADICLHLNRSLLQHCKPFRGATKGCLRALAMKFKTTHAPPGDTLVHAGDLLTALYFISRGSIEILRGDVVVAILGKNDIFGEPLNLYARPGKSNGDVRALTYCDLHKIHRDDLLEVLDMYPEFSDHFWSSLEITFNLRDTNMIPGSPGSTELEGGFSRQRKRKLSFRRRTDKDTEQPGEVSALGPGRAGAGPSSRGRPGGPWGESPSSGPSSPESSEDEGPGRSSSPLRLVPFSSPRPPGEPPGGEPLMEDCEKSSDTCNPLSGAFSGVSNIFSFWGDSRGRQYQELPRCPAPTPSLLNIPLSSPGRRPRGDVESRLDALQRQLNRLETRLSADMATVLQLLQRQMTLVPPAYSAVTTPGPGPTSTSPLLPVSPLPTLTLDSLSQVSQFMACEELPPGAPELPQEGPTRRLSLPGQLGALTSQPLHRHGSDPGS
Chain of Cytochrome P450 2C19 (Homo sapiens) (P33261 whole entry, looked up): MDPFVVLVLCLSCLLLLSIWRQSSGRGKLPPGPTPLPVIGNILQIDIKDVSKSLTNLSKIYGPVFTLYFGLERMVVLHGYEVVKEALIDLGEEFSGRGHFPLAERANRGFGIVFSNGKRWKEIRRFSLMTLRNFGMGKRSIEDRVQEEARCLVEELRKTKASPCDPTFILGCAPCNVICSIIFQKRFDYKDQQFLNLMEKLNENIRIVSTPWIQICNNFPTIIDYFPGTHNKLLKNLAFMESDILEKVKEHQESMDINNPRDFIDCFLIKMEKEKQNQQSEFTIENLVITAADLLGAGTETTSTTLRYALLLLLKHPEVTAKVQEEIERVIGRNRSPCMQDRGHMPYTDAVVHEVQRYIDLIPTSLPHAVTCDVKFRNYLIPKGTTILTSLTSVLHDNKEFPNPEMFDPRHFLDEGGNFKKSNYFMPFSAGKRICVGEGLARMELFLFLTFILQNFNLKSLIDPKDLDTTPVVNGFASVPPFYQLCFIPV

Row | SMILES | Potency [1] | Potency [2] | Potency [3] | Potency [4] | Potency [5] | activity change, negative = inhibition [3] | activity change, negative = inhibition [4]
1 | C=C(C)C(=O)OCC1CCCO1 (configuration not stated) | inactive | inactive | inactive | inactive | – | – | –
2 | CCCCCCCCN1CCCC1=O | 10 µM (active) | 39.9 µM (active) | inactive | inactive | – | – | –
3 | CC1=CC(=O)[C@H]2C[C@@H]1C2(C)C | inactive | inactive | inactive | inactive | – | – | –
4 | CCOC(=O)C1=NOC(c2ccccc2)(c2ccccc2)C1 | 20 µM (active) | – | – | inactive | 7.1 µM (active) | – | –
5 | CN(C)CCN(C)CCN(C)C | inactive | inactive | inactive | inactive | – | – | –
6 | CN1[C@@H]2CC[C@H]1CC(OC(=O)C(O)c1ccccc1)C2 (some centres not stated) | inactive | inactive | inactive | inactive | – | – | –
7 | Cc1ncc([C@@H](CCCCCCc2ccc3c(n2)NCCC3)CC(=O)O)cn1 | inactive | inactive | inactive | inactive | – | – | –
8 | CCCOC(=O)CC | inactive | 35.5 µM (active) | inactive | inactive | – | – | –
9 | CCOC(=O)c1cnc2c(cnn2CC)c1NN=C(C)C | 30.9 µM (active) | 2.04 µM (active) | inactive | – | – | – | –
10 | C[C@H]1C[C@H]2[C@@H]3CCC4=CC(=O)C=C[C@]4(C)[C@H]3C(=O)C[C@]2(C)[C@@]1(O)C(=O)CO | inactive | – | inactive | inactive | 13.8 µM (active) | – | –
11 | N[C@@H](CCC(=O)O)C(=O)O | 71 µM (active) | 39.9 µM (active) | inactive | inactive | – | – | –
12 | CCNC(=O)[C@@H]1CCCN1C(=O)[C@H](CCCN=C(N)N)NC(=O)[C@H](CC(C)C)NC(=O)CNC(=O)[C@H](Cc1ccc(O)cc1)NC(=O)[C@H](CO)NC(=O)[C@H](Cc1c[nH]c2ccccc12)NC(=O)[C@H](Cc1cnc[nH]1)NC(=O)[C@@H]1CCC(=O)N1 ([pGlu]HWSYGLRP-NHEt) | inactive | inactive | inactive | – | – | – | –
13 | COc1ccnc(CS(=O)c2nc3cc(OC(F)F)ccc3[nH]2)c1OC (configuration not stated) | 8.99 µM (active) | 35.8 µM (active) | – | – | – | – | –
14 | C=CC(C)(CCC=C(C)C)OC(=O)CC (configuration not stated) | 35.6 µM (active) | – | inactive | 28.3 µM (active) | 31.7 µM (active) | – | –
15 | CCCCS(=O)(=O)N[C@@H](Cc1ccc(OCCCCC2CCNCC2)cc1)C(=O)O | inactive | inactive | inactive | inactive | – | – | –
16 | Cc1ncc(COP(=O)(O)O)c(C=O)c1O | inactive | 17.4 µM (active) | inactive | inactive | – | – | –

Row | SMILES | Potency [1] | Potency [2] | Potency [3] | Potency [4] | Potency [5] | activity change, negative = inhibition [3] | activity change, negative = inhibition [4]
17 | O=[N+]([O-])c1cncn1CCN1CCOCC1 | inactive | inactive | inactive | – | – | – | –
18 | O=Cc1cccc(Br)c1 | 18.3 µM (active) | 16.3 µM (active) | inactive | 81.7 µM (active) | – | – | –
19 | O=S(=O)(O)c1cccc(S(=O)(=O)O)c1 | inactive | inactive | inactive | inactive | – | – | –
20 | CC[N+](CC)(CC(=O)Nc1c(C)cccc1C)Cc1ccccc1 (tested in a mixture with another compound) | 52.3 µM (active) | inactive | – | – | – | – | –
21 | CC1=NN(c2cccc(S(=O)(=O)O)c2)C(=O)C1 | inactive | 44.8 µM (active) | inactive | inactive | – | – | –
22 | C[N+]1(C)[C@@H]2CC(OC(=O)[C@H](CO)c3ccccc3)C[C@H]1[C@@H]1O[C@@H]12 (some centres not stated) | inactive | inactive | inactive | inactive | – | – | –
23 | CC(C)CCCO | inactive | inactive | inactive | inactive | – | – | –
24 | CCC(=O)OCc1ccccc1 | inactive | inactive | inactive | inactive | – | – | –
25 | CC(=O)O[C@@]12CO[C@@H]1C[C@H](O)[C@@]1(C)C(=O)[C@H](O)C3=C(C)[C@@H](OC(=O)[C@H](O)[C@@H](NC(=O)OC(C)(C)C)c4ccccc4)C[C@@](O)([C@@H](OC(=O)c4ccccc4)[C@H]21)C3(C)C | inactive | inactive | inactive | – | – | – | –
26 | CN1CC(=O)N/C1=N/C(=O)Nc1cccc(Cl)c1 | inactive | 20.4 µM (active) | inactive | inactive | – | – | –
27 | CC(C(=O)O)c1cccc(Oc2ccccc2)c1 (configuration not stated) | inactive | inactive | inactive | inactive | – | – | –
28 | C[N+]1(CC2COC(c3ccccc3)(c3ccccc3)O2)CCCCC1 (configuration not stated) | inactive | inactive | – | – | – | -15.6% [at 15.8 µM] | -9.22% [at 23.6 µM]
29 | Cc1onc(-c2c(Cl)cccc2Cl)c1C(=O)Cl | 21.9 µM (active) | inactive | inactive | – | – | – | –
30 | Cc1nc(C2CCCCC2)c(-c2ccc(S(N)(=O)=O)c(F)c2)o1 | 38.9 µM (active) | inactive | inactive | – | – | – | –
31 | CCCCOCCOC(=O)COc1cc(Cl)c(Cl)cc1Cl | 35.6 µM (active) | – | 24.5 µM (active) | inactive | – | – | –
